What all share (assay): DAPPL (digital affinity profiling via proximity ligation, sequencing); 10 mM Tris-HCl pH 7.5, 50 mM NaCl, 1 mM DTT, 4% glycerol, room temperature, 30 min; GST-TFs on glutathione beads, 16-mer random dsDNA library, 0.1% formaldehyde crosslink after washing; high values mean tight binding
What all share (settings): protein: recombinant; tags: N-terminal GST; dsDNA, one strand shown

One assay has as its target T1, ERF (Homo sapiens, UniProt P50548 1-548).
T1 sequence: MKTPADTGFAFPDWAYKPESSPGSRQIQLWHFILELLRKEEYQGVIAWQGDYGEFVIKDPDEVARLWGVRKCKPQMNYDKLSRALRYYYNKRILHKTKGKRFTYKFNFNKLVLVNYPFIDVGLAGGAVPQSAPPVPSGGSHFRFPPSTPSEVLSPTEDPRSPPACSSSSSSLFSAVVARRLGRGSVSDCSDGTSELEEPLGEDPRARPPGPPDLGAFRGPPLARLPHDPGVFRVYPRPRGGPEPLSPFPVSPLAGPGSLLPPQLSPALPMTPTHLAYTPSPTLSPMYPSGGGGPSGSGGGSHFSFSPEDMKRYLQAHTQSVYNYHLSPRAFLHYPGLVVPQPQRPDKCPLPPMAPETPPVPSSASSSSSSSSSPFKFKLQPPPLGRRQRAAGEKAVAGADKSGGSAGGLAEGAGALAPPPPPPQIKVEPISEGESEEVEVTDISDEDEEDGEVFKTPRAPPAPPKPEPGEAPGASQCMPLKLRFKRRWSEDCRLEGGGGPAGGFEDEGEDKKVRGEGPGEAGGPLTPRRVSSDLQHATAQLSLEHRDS
In outline:
(§1)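 A tag-only sample was pooled with DNA-barcoded human transcription factors that had been expressed in yeast as GST fusions and captured on glutathione beads. The pools were incubated for 30 min at room temperature with 200 nmole of a random double-stranded 16-mer DNA library in Tris/NaCl/DTT/glycerol buffer, then washed, crosslinked with 0.1% formaldehyde, proximity-ligated (BsaI/T4 ligase, 1 h, 37 °C), PCR-amplified and sequenced on an Illumina NextSeq500. Binding signal is each hexamer's read frequency for a factor divided by its frequency for the tag-only sample.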

The next assay deals with T2, ETV3L (Homo sapiens, UniProt Q6ZN32 1-361).
T2 sequence: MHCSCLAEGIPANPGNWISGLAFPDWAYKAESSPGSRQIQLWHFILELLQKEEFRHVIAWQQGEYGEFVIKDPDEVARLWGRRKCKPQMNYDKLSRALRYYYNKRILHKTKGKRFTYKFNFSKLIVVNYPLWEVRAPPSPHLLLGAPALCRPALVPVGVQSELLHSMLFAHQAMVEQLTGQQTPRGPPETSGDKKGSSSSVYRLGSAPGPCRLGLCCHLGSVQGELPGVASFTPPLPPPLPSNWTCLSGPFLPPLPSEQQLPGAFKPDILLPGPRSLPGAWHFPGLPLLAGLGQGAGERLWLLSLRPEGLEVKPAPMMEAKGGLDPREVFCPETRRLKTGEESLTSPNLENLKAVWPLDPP
In outline:
as §1

The target in another assay is T3, ETS2 (Homo sapiens, UniProt P15036 1-469).
T3 sequence: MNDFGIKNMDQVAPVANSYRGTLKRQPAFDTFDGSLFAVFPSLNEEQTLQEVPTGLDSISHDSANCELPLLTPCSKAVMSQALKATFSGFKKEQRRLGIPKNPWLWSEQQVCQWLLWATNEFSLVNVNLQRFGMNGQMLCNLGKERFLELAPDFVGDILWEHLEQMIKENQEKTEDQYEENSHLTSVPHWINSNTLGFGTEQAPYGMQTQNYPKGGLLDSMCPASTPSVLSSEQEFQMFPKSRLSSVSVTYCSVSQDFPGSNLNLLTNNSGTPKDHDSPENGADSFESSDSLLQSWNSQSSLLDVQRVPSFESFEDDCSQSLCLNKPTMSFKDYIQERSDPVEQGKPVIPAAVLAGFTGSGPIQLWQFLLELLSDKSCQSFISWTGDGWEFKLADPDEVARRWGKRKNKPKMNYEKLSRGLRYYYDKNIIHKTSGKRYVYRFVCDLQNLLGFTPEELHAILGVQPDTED
In outline:
as §1

Another assay has as its target T4, SPDEF (Homo sapiens, UniProt O95238 1-335).
T4 sequence: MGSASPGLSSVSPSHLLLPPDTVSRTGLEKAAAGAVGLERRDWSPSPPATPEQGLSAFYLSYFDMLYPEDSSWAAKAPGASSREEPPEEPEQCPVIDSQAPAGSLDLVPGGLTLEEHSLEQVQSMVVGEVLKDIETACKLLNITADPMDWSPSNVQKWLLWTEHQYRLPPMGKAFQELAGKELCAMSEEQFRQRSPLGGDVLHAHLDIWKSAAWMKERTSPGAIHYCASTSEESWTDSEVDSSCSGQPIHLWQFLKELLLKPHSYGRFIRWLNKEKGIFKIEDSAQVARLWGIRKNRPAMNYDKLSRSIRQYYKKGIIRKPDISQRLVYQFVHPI
In outline: as §1

A further assay deals with T5, ETV7 (Homo sapiens, UniProt Q9Y603 1-341).
T5 sequence: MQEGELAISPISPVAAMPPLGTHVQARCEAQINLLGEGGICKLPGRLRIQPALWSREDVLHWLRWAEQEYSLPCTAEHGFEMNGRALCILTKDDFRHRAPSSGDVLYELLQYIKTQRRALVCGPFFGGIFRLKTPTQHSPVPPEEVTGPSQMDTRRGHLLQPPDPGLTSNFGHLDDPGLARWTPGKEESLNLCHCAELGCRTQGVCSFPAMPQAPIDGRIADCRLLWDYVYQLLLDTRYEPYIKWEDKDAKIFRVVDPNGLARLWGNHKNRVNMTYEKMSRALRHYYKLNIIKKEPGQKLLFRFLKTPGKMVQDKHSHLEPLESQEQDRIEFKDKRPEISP
In outline:
as §1

The next assay concerns the target T6, ELF5 (Homo sapiens, UniProt Q9UKW6-2 1-255).
T6 sequence: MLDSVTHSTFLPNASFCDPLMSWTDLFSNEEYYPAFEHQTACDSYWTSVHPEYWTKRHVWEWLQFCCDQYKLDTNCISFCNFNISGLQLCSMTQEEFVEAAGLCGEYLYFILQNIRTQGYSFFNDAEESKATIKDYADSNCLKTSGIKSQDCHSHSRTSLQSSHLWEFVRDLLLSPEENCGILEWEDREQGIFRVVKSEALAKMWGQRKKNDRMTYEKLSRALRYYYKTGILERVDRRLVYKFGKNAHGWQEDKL
The procedure, abridged:
as §1

The target in a further assay is T7, ETV3 (Homo sapiens, UniProt P41162-2 1-143).
T7 sequence: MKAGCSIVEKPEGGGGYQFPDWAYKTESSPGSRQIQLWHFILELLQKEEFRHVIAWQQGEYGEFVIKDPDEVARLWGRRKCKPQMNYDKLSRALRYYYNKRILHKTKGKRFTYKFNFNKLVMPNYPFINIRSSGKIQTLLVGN
In outline: as §1

For the next assay, the target named is ETV6 (Homo sapiens, UniProt P41212 1-452). The procedure, abridged: as §1
Sequence of ETV6 (P41212 whole entry): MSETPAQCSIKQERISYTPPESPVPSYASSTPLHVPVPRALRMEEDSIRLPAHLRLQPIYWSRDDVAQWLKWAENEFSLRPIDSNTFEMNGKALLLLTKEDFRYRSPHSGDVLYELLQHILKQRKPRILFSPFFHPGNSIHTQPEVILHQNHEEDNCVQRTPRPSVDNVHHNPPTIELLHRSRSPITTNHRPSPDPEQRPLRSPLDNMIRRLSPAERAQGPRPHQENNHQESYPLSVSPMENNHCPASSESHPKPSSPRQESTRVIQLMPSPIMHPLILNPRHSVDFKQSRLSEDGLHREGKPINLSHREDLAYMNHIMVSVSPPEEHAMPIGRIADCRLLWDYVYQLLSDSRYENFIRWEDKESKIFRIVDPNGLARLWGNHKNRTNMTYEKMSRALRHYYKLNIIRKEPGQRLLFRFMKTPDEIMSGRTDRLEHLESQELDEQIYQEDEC

Consider TTCATA, for which the binding signal with ERF was 1.19 fold enrichment (6-mer frequency, TF over GST control); with ETV3L, 1.23 fold enrichment (6-mer frequency, TF over GST control); with ETS2 it was 1.15 fold enrichment (6-mer frequency, TF over GST control); in the assay with SPDEF, 1.1 fold enrichment (6-mer frequency, TF over GST control); with ETV7 it was 1.12 fold enrichment (6-mer frequency, TF over GST control); in the assay with ELF5, 1.15 fold enrichment (6-mer frequency, TF over GST control). The binding signal in the assay with ETV3 was 1.16 fold enrichment (6-mer frequency, TF over GST control); with ETV6 it was 1.14 fold enrichment (6-mer frequency, TF over GST control).

For the sequence GCCCCT, the binding signal with ERF is 1.27 fold enrichment (6-mer frequency, TF over GST control); with ETV3L it was 1.3 fold enrichment (6-mer frequency, TF over GST control); with ETS2, 1.27 fold enrichment (6-mer frequency, TF over GST control); with SPDEF it was 1.37 fold enrichment (6-mer frequency, TF over GST control); in the assay with ETV7 it was 1.22 fold enrichment (6-mer frequency, TF over GST control); with ELF5, 1.2 fold enrichment (6-mer frequency, TF over GST control). Moreover, the binding signal was 1.23 fold enrichment (6-mer frequency, TF over GST control) with ETV3 and 1.23 fold enrichment (6-mer frequency, TF over GST control) with ETV6.

In the case of CCTAAC, the binding signal in the assay with ERF was 1.53 fold enrichment (6-mer frequency, TF over GST control); in the assay with ETV3L, 1.45 fold enrichment (6-mer frequency, TF over GST control); in the assay with ETS2, 1.38 fold enrichment (6-mer frequency, TF over GST control); in the assay with SPDEF, 1.41 fold enrichment (6-mer frequency, TF over GST control); with ETV7, 1.25 fold enrichment (6-mer frequency, TF over GST control); with ELF5 it was 1.39 fold enrichment (6-mer frequency, TF over GST control). The binding signal with ETV3 is 1.32 fold enrichment (6-mer frequency, TF over GST control); in the assay with ETV6, 1.3 fold enrichment (6-mer frequency, TF over GST control).

On to TACACG, for which the binding signal was 1.06 fold enrichment (6-mer frequency, TF over GST control) with ERF; 1.03 fold enrichment (6-mer frequency, TF over GST control) in the assay with ETV3L; 1.11 fold enrichment (6-mer frequency, TF over GST control) with ETS2; 1.18 fold enrichment (6-mer frequency, TF over GST control) with SPDEF; 1.15 fold enrichment (6-mer frequency, TF over GST control) with ETV7; 1.13 fold enrichment (6-mer frequency, TF over GST control) with ELF5. For the same sequence, the binding signal in the assay with ETV3 is 1.08 fold enrichment (6-mer frequency, TF over GST control); with ETV6, 1.07 fold enrichment (6-mer frequency, TF over GST control).

In the case of GCTGCT, the binding signal with ERF was 1.11 fold enrichment (6-mer frequency, TF over GST control); with ETV3L, 1.43 fold enrichment (6-mer frequency, TF over GST control); in the assay with ETS2, 1.43 fold enrichment (6-mer frequency, TF over GST control); in the assay with SPDEF it was 1.21 fold enrichment (6-mer frequency, TF over GST control); with ETV7, 1.21 fold enrichment (6-mer frequency, TF over GST control); in the assay with ELF5, 1.23 fold enrichment (6-mer frequency, TF over GST control). Further, the binding signal with ETV3 was 1.2 fold enrichment (6-mer frequency, TF over GST control); with ETV6 it was 1.27 fold enrichment (6-mer frequency, TF over GST control).

Take ACTCGA: the binding signal in the assay with ERF is 1.33 fold enrichment (6-mer frequency, TF over GST control); with ETV3L it was 1.3 fold enrichment (6-mer frequency, TF over GST control); with ETS2 it was 1.33 fold enrichment (6-mer frequency, TF over GST control); with SPDEF, 1.29 fold enrichment (6-mer frequency, TF over GST control); with ETV7, 1.28 fold enrichment (6-mer frequency, TF over GST control); with ELF5 it was 1.22 fold enrichment (6-mer frequency, TF over GST control). In addition, the binding signal with ETV3 was 1.27 fold enrichment (6-mer frequency, TF over GST control); in the assay with ETV6, 1.27 fold enrichment (6-mer frequency, TF over GST control).

These data come from PMC7862700, “An all-to-all approach to the identification of sequence-specific readers for epigenetic DNA modifications on cytosine”.
